High-throughput results deposited in PubChem BioAssay by National Center for Advancing Translational Sciences (NCATS).
TSHR antagonist: antagonists of human thyroid stimulating hormone receptor. P16473. TSHR-expressing cells, TSH-stimulated cAMP HTRF, 2 h; stronger effect = lower value. activity change, negative = inhibition, % at 11.5 µM. 330,000 tested, 0.2% active;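 active = activity change below a set negative limit, meaning inhibition stronger than a set level, cut at about -70% in these data; inconclusive = activity change between two set negative limits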
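Freshly harvested TSHR cells receive pin-tooled compound, then EC80 TSH at 4nM final. After 2 hours at 37 deg C, antibody in lysis buffer and cAMP-d2 are added; 30 minutes at ambient temperature precede the HTRF read.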
TexasRed fluor: counter-screen for TRb-SRC2 inhibitors: fluorescence interference; AID 1479; TRb/SRC2 Texas Red total fluorescence interference; 280,000 tested, 0.29% active; Potency, µM (titrated, usually from 106 µM); active = well fitted curve in either direction with a large enough effect; inconclusive = small, poorly fitted or top-dose-only effect
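Human TRβ ligand-binding domain (0.6 uM) and Texas Red SRC2 peptide (20 nM) in Tris buffer with 1 uM T3 and 5% DMSO were incubated with pinned compound for 5 hr at ambient temperature. Total fluorescence was computed as S + 2P (555/632 nm).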
TCR activator: activates T cell receptor signaling. AID 504894. primary human leukocytes, anti-CD3, IL-2 HTRF, 48 h. Potency, µM (doses to about 9.22 µM), actives largely listed as activators. 330,000 tested, under 10 active
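Primary human leukocytes were stimulated with a-CD3 beads plus compounds for 48 hr without co-stimulation; secreted IL-2 was quantified by HTRF using a-IL-2-K (europium cryptate) and a-IL-2-d2, excited at 320nm with acceptor emission read at 665nm.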
NPSR antag: blocks cAMP signaling of the human neuropeptide S receptor. CHO-NPSR cells, cAMP TR-FRET, antagonist mode. Potency, µM (top dose mostly 38.3 µM), most hits filed as inhibitors. 220,000 tested, 1% active. AID 1461; note: nearly all actives have a fitted effect of over 50% in size
Target sequence (Q6W5P4 whole entry, looked up): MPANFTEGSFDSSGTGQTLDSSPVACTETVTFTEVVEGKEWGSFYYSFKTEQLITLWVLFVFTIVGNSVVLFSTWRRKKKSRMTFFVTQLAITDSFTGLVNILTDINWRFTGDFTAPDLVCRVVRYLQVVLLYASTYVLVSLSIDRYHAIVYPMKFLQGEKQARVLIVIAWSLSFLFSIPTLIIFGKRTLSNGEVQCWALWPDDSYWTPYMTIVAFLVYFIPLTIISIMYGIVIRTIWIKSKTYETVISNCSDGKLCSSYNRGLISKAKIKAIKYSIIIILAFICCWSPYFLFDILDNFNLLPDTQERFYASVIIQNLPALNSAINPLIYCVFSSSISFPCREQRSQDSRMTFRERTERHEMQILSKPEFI
FBPA coupling cs: counter-screen for Giardia aldolase inhibitors: coupling enzyme system; coupling enzyme system counterscreen, AmpLite Red fluorescence; activity change, negative = inhibition, % at 58.2 µM, hits read low; 290,000 tested, 0.67% active; AID 2472; in the data active = activity change below about -30%
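Counterscreen of the coupled detection system alone, without aldolase: glyceraldehyde-3-phosphate coupling enzymes plus AmpLite Red readout. Compounds at 57.5 uM final, 10 min RT preincubation, 20 min RT reaction, fluorescence 525/598 nm.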
TRb-SRC2 inh: disrupts binding of human TR beta to SRC2; P10828; TRbeta-SRC2 peptide binding, fluorescence polarization; receptor liganded with 1 µM T3; Potency, µM (doses to about 106 µM), hits mostly inhibitors; 280,000 tested, 0.065% active; note: nearly all actives have a fitted effect of over 50% in size
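Human TRb ligand-binding domain (0.6 uM) is mixed with 20 nM Texas Red SRC2 peptide and 1 uM T3; after compound addition and 5 hr at ambient temperature, polarization is measured and normalized to unbound and bound controls.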
Hits are given with their value; [ ] = remark or other dose. An excerpt weighted towards active compounds, which were near 1% of everything screened. Unless noted, calls come from the whole dose curve; as a rule, active = well fitted curve in the direction sought with a large enough effect; inconclusive = small, poorly fitted or top-dose-only effect, or another doubt; inactive = no such curve, though single readings can be large; an effect the other way counts as inactive or inconclusive.

For Cc1cc(C)cc(NC(=O)CCN2C(=O)c3ccccc3Sc3ncccc32)c1 the results were TexasRed fluor inactive and TRb-SRC2 inh inactive.
For CCOc1cccc2sc(N(CCN(CC)CC)C(=O)c3ccco3)nc12 the results were TexasRed fluor 14µM[quencher] and TRb-SRC2 inh inactive.
Screening COc1ccc(-c2cc(-c3ccccc3)nc(SCC(=O)Nc3nccs3)c2C#N)cc1 returned TSHR antagonist inactive, TexasRed fluor inactive, TCR activator inactive, NPSR antag inconclusive, FBPA coupling cs inactive and TRb-SRC2 inh inactive.
For COc1cc(C2CC(=O)N3CN(c4ccccc4C)CSC3=C2C#N)cc(OC)c1OC (configuration not stated) the results were TSHR antagonist inactive, TexasRed fluor inactive, NPSR antag inactive, FBPA coupling cs -36 and TRb-SRC2 inh inactive.
For CCOC(=O)c1cc2c(ccn2C)n1CC(=O)N1CCN(c2cccc(C(F)(F)F)c2)CC1 the results were TSHR antagonist inactive, TexasRed fluor inactive, TCR activator inactive, NPSR antag inactive, FBPA coupling cs -32.8 and TRb-SRC2 inh inactive.
Cc1ccc(-n2nc(C)c3c(C)cc(=O)n(CC(=O)N4CCCc5ccccc54)c32)cc1 was read as TexasRed fluor inactive and TRb-SRC2 inh inactive.
CCOC(=O)COc1ccccc1/C=C\[N+](=O)[O-] was read as TSHR antagonist inconclusive, TexasRed fluor inactive, TCR activator inactive, NPSR antag 7.9µM, FBPA coupling cs inactive and TRb-SRC2 inh inactive.
O=[N+]([O-])c1ccc(N/N=C/c2ccc(O)c(O)c2O)c(S(=O)(=O)N2CCOCC2)c1 was read as TSHR antagonist inactive, TexasRed fluor inconclusive, TCR activator inactive, NPSR antag inactive, FBPA coupling cs -59 and TRb-SRC2 inh inactive.
Screening O=C(NC1CCCc2ccccc21)c1ccccn1 (configuration not stated) returned TSHR antagonist inactive, TCR activator inactive and FBPA coupling cs inactive.
For COc1ccc(CCNc2ncnc3c2nnn3C)cc1 the results were TexasRed fluor inactive and TRb-SRC2 inh inactive.
For CN1Cc2c(N3CCOCC3)nc3sc(C(=O)c4ccc(Br)cc4)c(N)c3c2CC1(C)C the results were TSHR antagonist inactive, TexasRed fluor inactive, TCR activator inactive, NPSR antag 13µM, FBPA coupling cs inactive and TRb-SRC2 inh inactive.
For COc1ccc(Cl)cc1NC(=O)Cn1nnc(C(=O)NCCc2ccc(OC)c(OC)c2)c1N the results were TSHR antagonist inactive and TCR activator inactive.
`COc1cccc(NC(=O)c2ccc3c(c2)CCCC3)c1` gave TSHR antagonist inactive, TCR activator inactive and FBPA coupling cs inactive.
`COc1ccc(C(=O)Nc2ccc(-n3nncc3-c3ccc(OC)c(OC)c3)cc2)cc1` gave TexasRed fluor inactive and TRb-SRC2 inh inactive.
`O=C(Nc1ccc2c(c1)OCO2)N1CCCc2ccccc21` gave TSHR antagonist inactive, TexasRed fluor inactive, TCR activator inactive, NPSR antag inactive, FBPA coupling cs inactive and TRb-SRC2 inh inactive.
For O=C(O)CCS(=O)(=O)c1nc(-c2cccs2)cc(C(F)(F)F)n1 the results were TSHR antagonist inactive, TexasRed fluor inactive, NPSR antag inactive, FBPA coupling cs inactive and TRb-SRC2 inh inactive.
`NC(=O)NC(CC(=O)NCCCc1ccccc1)c1ccc(Cl)cc1` (configuration not stated) gave TSHR antagonist inactive, TexasRed fluor inconclusive, TCR activator inactive, NPSR antag inactive[7.67 µM], FBPA coupling cs inactive and TRb-SRC2 inh 12.6µM.
For Fc1ccc(NC(=S)Nc2cccc3cnccc23)cc1 the results were TSHR antagonist inactive, TexasRed fluor inactive, TCR activator inactive, NPSR antag inactive, FBPA coupling cs -51 and TRb-SRC2 inh inconclusive.
Screening Cc1ccc(CSc2ccc3nnc(CCNS(=O)(=O)c4ccc(C)cc4)n3n2)cc1 returned TexasRed fluor inactive and TRb-SRC2 inh inactive.
`COc1cc(NC(=O)COC(=O)CNC(=O)c2ccc(C)cc2)c(C)cc1[N+](=O)[O-]` gave TSHR antagonist inactive, TexasRed fluor 10µM[quencher], TCR activator inactive, NPSR antag inconclusive, FBPA coupling cs inactive and TRb-SRC2 inh inactive.
